Screening data from PubChem BioAssay.
Shown are actives, neighbours in structure and some others; about 1.5% of the full set was active somewhere.
FEN1 inh: human FEN1 inhibition; P39748; Recombinant FEN1 flap cleavage, fluorescence, 15 min; Potency, µM (series often up to 114 µM), hits mostly inhibitors; 390,000 compounds, 0.35% hits; AID 588795; note: nearly all actives have a fitted effect of over 65% in size
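Concentration–response screening of FEN1 (10 nM): 15 min compound preincubation at room temperature, reaction started with 50 nM substrate and read at 0 and 15 min. Corrected, normalized data were fitted by a four-parameter Hill equation.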
RECQ1 helicase: blocks DNA unwinding by human RECQ1. RECQ1 DNA unwinding, red fluorescence kinetic read. AID 2549. Potency, µM (titrated, usually from 57.3 µM), actives largely listed as inhibitors. 240,000 compounds, 0.54% hits. P46063; note: nearly all actives have a fitted effect of over 30% in size
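RECQ1T1 50 nM; forked duplex (20 bp + 30-nt ss tails) 200 nM, ATP 2 mM final; pH 8.0, 2 mM MgCl2, 2.5 ug/ml poly(dI-dC); 15 min compound preincubation; discontinuous kinetic read over 2 h at RT.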
APEX1 inh: APE1 (human) endonuclease inhibition; Potency, µM (top dose mostly 65.8 µM), usual class: inhibitors; AID 2517; recombinant APE1, TAMRA/BHQ-2 abasic DNA cleavage fluorescence; 350,000 compounds, 0.35% hits; note: nearly all actives have a fitted effect of over 55% in size
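Incision of a quenched TAMRA/BHQ-2 THF abasic-site duplex (50 nM) by 0.75 nM APE1, after 15 min compound preincubation, measured as fluorescence increase over three 60 s reads. Values normalized to buffer, DMSO and NSC13755 control wells.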
PI5P4K alpha inh: inhibitors of human PI5P4K alpha; max response, %; PI5P4Kalpha enzyme, ADP-Glo luminescence, 60 min; stronger effect = lower value; 330,000 compounds, 1.2% hits; active = max response of -50% or lower; inconclusive = between -30% and -50%; inactive = -30% or higher; note: value at the top dose of about 77 µM
Target sequence (P48426 whole entry, looked up): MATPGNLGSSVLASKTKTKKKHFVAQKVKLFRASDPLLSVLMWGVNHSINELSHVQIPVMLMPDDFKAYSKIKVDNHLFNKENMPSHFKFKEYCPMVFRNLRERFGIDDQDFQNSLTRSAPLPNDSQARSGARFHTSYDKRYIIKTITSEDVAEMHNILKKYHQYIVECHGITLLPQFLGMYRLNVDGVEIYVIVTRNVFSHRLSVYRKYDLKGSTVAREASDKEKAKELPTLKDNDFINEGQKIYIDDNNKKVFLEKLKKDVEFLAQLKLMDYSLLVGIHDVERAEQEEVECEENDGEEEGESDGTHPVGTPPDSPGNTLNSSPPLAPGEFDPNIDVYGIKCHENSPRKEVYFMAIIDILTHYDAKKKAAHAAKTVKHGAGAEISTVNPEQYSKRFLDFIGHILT
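Luminescence from ADP-Glo served as readout of PI5P4Kalpha activity in a qHTS format. Reaction: enzyme, substrate, compound, ATP at 5 microM final, 60 min at RT.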
KAT2A inh: GCN5L2 (KAT2A) acetyltransferase inhibition; 390,000 compounds, 0.21% hits; Potency, µM (highest dose often 58.9 µM), most hits filed as inhibitors; GCN5L2 HAT assay, ThioGlo1 CoA-SH fluorescence
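Free CoA generated was detected with ThioGlo1 (50uM) fluorescence at Ex340nm/Em540nm, read immediately and after 20 min at room temperature. Enzyme, 20 nM in HEPES pH 7.5 buffer, saw compounds 15 min before adding 75uM H3(1-25) peptide and 70uM acetyl-CoA.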
BLM helicase inh: blocks DNA unwinding by human BLM helicase; P54132; recombinant BLM DNA unwinding, fluorescence dequenching; Potency, µM (highest dose often 56.1 µM), hits mostly inhibitors; 350,000 compounds, 0.2% hits; AID 2528; note: nearly all actives have a fitted effect of over 35% in size
Each line names hits and unclear results; the compound was inactive in the other large screens. Unless noted, calls come from the whole dose curve; as a rule, active = well fitted curve in the direction sought with a large enough effect; inconclusive = small, poorly fitted or top-dose-only effect, or another doubt; inactive = no such curve, though single readings can be large; an effect the other way counts as inactive or inconclusive.

COc1ccc(Cl)cc1Nc1nc(N)c2ccccc2n1	none (no result: RECQ1 helicase)
C/C(=N\NC(=O)c1cc2ccccc2cc1O)c1ccc(C)o1	PI5P4K alpha inh -61 (no result: RECQ1 helicase)
CCN(CC)C(=S)SSC(=S)N(CC)CC	FEN1 inh inconclusive, PI5P4K alpha inh -78, KAT2A inh inconclusive
CCCCCC(=O)Cc1cc(O)cc2c1C(=O)Oc1cc(O)c(C(=O)O)c(CCCCC)c1O2	FEN1 inh inconclusive, RECQ1 helicase 15.8µM, PI5P4K alpha inh -75.6, BLM helicase inh inconclusive
Nc1nc(SCC(=O)N2N=C3/C(=C/c4ccco4)CCCC3C2c2ccco2)n[nH]1 (stereo not drawn)	PI5P4K alpha inh -51.5
CCOc1ccc2noc3c2c1C(=O)c1ccccc1-3	none
COc1ccc(/C=C2\SC(N)=NC2=O)cc1Br	PI5P4K alpha inh -50.9 (no result: RECQ1 helicase)
CSCC[C@H](NC(=O)[C@H](CC(C)C)NC(=O)CNC(=O)[C@H](Cc1ccccc1)NC(=O)[C@H](Cc1ccccc1)NC(=O)[C@H](CCC(N)=O)NC(=O)[C@H](CCC(N)=O)NC(=O)[C@@H]1CCCN1C(=O)[C@H](CCCCN)NC(=O)[C@@H]1CCCN1C(=O)[C@@H](N)CCCN=C(N)N)C(N)=O	none (no result: FEN1 inh, PI5P4K alpha inh)
Cc1cc(C)c(S(=O)(=O)Nc2ccc(O)cc2)cc1C	none
O=[N+]([O-])c1cccc(-c2nnc3ccc4ccccc4n23)c1	RECQ1 helicase inconclusive, APEX1 inh 13µM
C[C@H](N)C(=O)NCC(=O)N[C@H]1CSSC[C@@H](C(=O)O)NC(=O)[C@H](CO)NC(=O)[C@H]([C@@H](C)O)NC(=O)[C@H](Cc2ccccc2)NC(=O)[C@H]([C@@H](C)O)NC(=O)[C@H](CCCCN)NC(=O)[C@@H](Cc2c[nH]c3ccccc23)NC(=O)[C@H](Cc2ccccc2)NC(=O)[C@H](Cc2ccccc2)NC(=O)[C@H](CC(N)=O)NC(=O)[C@H](CCCCN)NC1=O	none (no result: FEN1 inh, PI5P4K alpha inh)
CCCCCC/C=C\CCCCCCCc1cccc(O)c1C(=O)O	KAT2A inh inconclusive (no result: FEN1 inh, PI5P4K alpha inh)
COc1ccc(C(CC(=O)Nc2ccc(OC)c(OC)c2)N2Cc3ccccc3C2=O)cc1 (stereo not drawn)	none (no result: RECQ1 helicase, APEX1 inh, PI5P4K alpha inh)
COc1cc(C(=O)O[C@@H]2CC3CC[C@]2(C)C3(C)C)ccc1O	none (no result: FEN1 inh, PI5P4K alpha inh)
Nc1cccc(C(=O)OCC(=O)Nc2cccc3c2C(=O)c2ccccc2C3=O)c1	none
CC(C)COc1ccc(CC(=O)NO)cc1	none (no result: RECQ1 helicase, APEX1 inh, PI5P4K alpha inh, KAT2A inh, BLM helicase inh)
CCOC(=O)c1sc(=S)n(-c2ccccc2)c1N(C(C)=O)C(C)=O	FEN1 inh inconclusive, PI5P4K alpha inh -75.2
CCOC(=O)C1=C(O)/C(=C/c2ccc(-c3ccccc3C(=O)O)o2)SC1=Nc1ccc(C)cc1	FEN1 inh 40µM, PI5P4K alpha inh -99
O=C(NNc1nc2c(F)cccc2s1)c1cc(=O)c2ccccc2o1	PI5P4K alpha inh -51
COc1ccc(-c2nc3ccccc3o2)cc1NC(=O)COc1ccc(C)cc1	none (no result: RECQ1 helicase, APEX1 inh, PI5P4K alpha inh, KAT2A inh, BLM helicase inh)
Cc1ccccc1S(=O)(=O)/N=C(/c1ccccc1)N1CCOCC1	PI5P4K alpha inh -52
CC(C)c1ccc(/C=C2\C=Cc3ccccc32)cc1	none (no result: RECQ1 helicase, APEX1 inh, PI5P4K alpha inh, KAT2A inh, BLM helicase inh)
CC12CCC(C[N+](C)(CCC[N+](C)(C)C)C1)C2(C)C (stereo not drawn)	KAT2A inh 22µM (no result: FEN1 inh, RECQ1 helicase, APEX1 inh, PI5P4K alpha inh)
O=C(O)Cc1ccc(C(=O)c2ccc(Cl)cc2)s1	none
NC(=O)c1ncn([C@@H]2O[C@H](CNCc3ccc(OCC(=O)Nc4nccs4)cc3)[C@@H](O)[C@H]2O)n1	PI5P4K alpha inh -64 (no result: RECQ1 helicase, APEX1 inh, KAT2A inh, BLM helicase inh)
O=c1c2c3nc4ccccc4nc3n(Cc3ccccc3)c2ncn1Cc1ccco1	PI5P4K alpha inh -68, KAT2A inh inconclusive, BLM helicase inh inconclusive
O=C(O)c1ccc(CNc2ncnc3nc[nH]c23)cc1	none (no result: RECQ1 helicase, APEX1 inh, PI5P4K alpha inh, KAT2A inh, BLM helicase inh)
CCc1sc(/C=C(/C#N)C(N)=S)cc1[N+](=O)[O-]	APEX1 inh inconclusive, PI5P4K alpha inh -83, KAT2A inh inconclusive
O=C(OC1CCCCC1)c1ccc2c(c1)C1C=CCC1C(C(=O)O)N2 (stereo not drawn)	RECQ1 helicase 7.9µM, APEX1 inh inconclusive, KAT2A inh 20µM, BLM helicase inh 16µM (no result: FEN1 inh, PI5P4K alpha inh)
